The list is not random: actives were taken first. Their share in the collection is about 3.8%.
ATXN2 expr inh – ATXN2 expression inhibition; HEK-293 ATXN2-luciferase reporter, luminescence, 24 h; Potency, µM (series often up to 57 µM), for inactives: at the top dose activity change, negative = inhibition, most hits filed as inhibitors; 360,000 tested, 0.72% active; AID 1745845; note: % is set by controls: 0 for no effect and ±100 for the full control effect; nearly all actives have a fitted effect of over 55% in size
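qHTS (up to 57 uM final) was run with 24 h compound exposure of reporter cells at 37 °C. Each well was multiplexed: SteadyGlo luminescence measured ATXN2-luciferase expression after a fluorogenic Gly-Phe-AFC viability readout (25 uM final).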
S2 tox – viability counter-screen for ATXN expression inhibitors; 400,000 tested, 0.49% active; Potency, µM (series often up to 56.7 µM), actives largely listed as cytotoxic; S2 cells (HEK-293 line with an ATXN2-luciferase reporter) viability, CellTiter-Fluor protease fluorescence, 24 h; note: nearly all actives have a fitted effect of over 40% in size
HepG2 viability – HepG2 cytotoxicity, counter-screen for TGF-b inhibitors | AID 588856 | HepG2 CAGA-GFP viability, ATP luminescence, 18 h | Potency, µM (highest dose often 46.1 µM), inactives show top-dose activity change, negative = cytotoxicity, usual class: cytotoxic | 410,000 tested, 0.76% active
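HepG2 CAGA-GFP cells (1000/well, DMEM with 1% FBS) received compound, then TGF-beta at 500 pg/mL final, and were incubated 18 hours at 37 degrees C. Viability was read by CellTiter-Glo luminescence. Media-only wells were set as complete cell-killing and DMSO as no toxicity.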
HT1080NT lethal – kills 2HG-producing HT-1080-NT fibrosarcoma cells; HT-1080-NT fibrosarcoma viability, CellTiter-Glo ATP luminescence, 48 h; Potency, µM (series often up to 46.1 µM), for the others: at the highest dose activity, negative = less viability, most hits filed as cytotoxic; 360,000 tested, 1.6% active; AID 686970;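 note: NT is the 2HG producing partner of a matched IDH1 knockdown line; 0% = DMSO-treated cells and -100% = media-only wells without cells; nearly all actives have a fitted effect of over 55% in size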
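A 48-hour cytotoxicity screen used HT-1080-NT cells plated 2 hours before compound delivery. ATP-based CellTiter-Glo luminescence measured viability, normalized to DMSO and no-cell controls.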
HT1080 IDH1KD tx – kills HT-1080 cells with IDH1 knockdown; 360,000 tested, 2% active; Potency, µM (top dose mostly 46.1 µM), without a hit: at the top dose activity, negative = toxicity, actives largely listed as cytotoxic; HT-1080 IDH1 knockdown viability, ATP luminescence, 48 h;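 note: 0% = DMSO wells and -100% = cell-free medium wells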
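HT-1080-IDH1KD cells (IDH1 knocked down), 750/well in RPMI with 5% FBS, treated with compound 48 h at 37 degrees C. Viability by CellTiter-Glo luminescence, normalised to DMSO and no-cell wells; concentration-response curves classed.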
TGFb SMAD3 inh – blocks TGF-b signaling. HepG2 CAGA-GFP TGF-b/SMAD3 reporter, GFP fluorescence, 18 h; TGF-beta stimulated, 500 pg/mL final. Potency, µM (series often up to 46.1 µM), for inactives: at the top dose activity, negative = inhibition, most hits filed as inhibitors. 410,000 tested, 1.2% active. AID 588855; note: % is set by controls: 0 for no effect and ±100 for the full control effect; nearly all actives have a fitted effect of over 65% in size
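TGF-beta reporter screen: HEPG2 CAGA-GFP, 1% FBS, 500 pg/mL TGF-beta final, 18 h; per-cell GFP summed per well; curves fitted and categorized by class.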
* hit, by the source's call; i = inactive; ? = inconclusive; · = not tested or not shown; [ ] = dose if it differs, or a comment. Calls come from the whole dose curve; as a rule, active = well fitted curve in the direction sought with a large enough effect; inconclusive = small, poorly fitted or top-dose-only effect, or another doubt; inactive = no such curve, though single readings can be large; an effect the other way counts as inactive or inconclusive. Potency is the fitted concentration of half-maximal effect.

SMILES	ATXN2 expr inh	S2 tox	HepG2 viability	HT1080NT lethal	HT1080 IDH1KD tx	TGFb SMAD3 inh
COc1ccc(-c2cnc3c(NC(C)=O)cc(-c4ccccc4CN(C)C)cn23)cc1OC	-1%	i	-31%	?	?	29%
COc1cccc(S(=O)(=O)N(C)C[C@H]2OCc3cnnn3CCCC(=O)N([C@H](C)CO)C[C@H]2C)c1	-2%	i	18µM*	-4%	-10%	-6%
COc1ccc(-n2cc(C(=O)N(C)c3cc(C)ccc3OC)c3ccccc3c2=O)cc1	·	·	-35%	·	·	?
O=C1Nc2cc(C(=O)NCCN3CCCCCC3)ccc2S/C1=C/c1ccccc1F	·	?	8.9µM*	?	?	10µM*
CCN(C(=O)c1cc2c(s1)-c1c(C)cccc1OC2)c1cc(C)ccc1C	-15%	i	-28%	·	·	11µM*
COCc1[nH]nc2c1C1(C(=O)N(C)c3ccccc31)C(C#N)=C(N)O2 (stereo not drawn)	1%	i	-1%	-3%	-3%	3%
CCOC(=O)c1cccc(NC(=O)c2cc3ccccn3n2)c1	-22%	i	-49%	·	·	-8%
CC(C=CC1=C(C)CCCC1(C)C)=CC=CC(C)=CC(=O)Nc1ccc(O)cc1	50µM*	·	·	·	·	·
CCN(CC)S(=O)(=O)c1cc(NC(=O)CNc2cccc(S(=O)(=O)N3CCCC3)c2)ccc1C	-30%	?	-11%	4.6µM*	-21%	?
COc1cccc(C2(CC(=O)N3CCN(c4ccccc4O)CC3)CC(=O)N(C3CCCC3)C2=O)c1 (stereo not drawn)	·	i	·	·	·	·
Clc1cnc(N/N=C/c2cccs2)c(Cl)c1	22%	i	-37%	-12%	-24%	-2%
Cc1ccccc1C(=O)N1CCN(c2ccccn2)CC1	-8%	i	-5%	18%	19%	2%
CCN(CC)c1ccc(N=Nc2ccc(S(=O)(=O)N(C)C)cc2)c(S(=O)(=O)NCC[n+]2ccccc2)c1	·	i	·	·	·	·
Cc1ccc(S(=O)(=O)NC(C)(C)CN2CCC(Cc3ccccc3)CC2)cc1	-26%	i	-26%	?	?	18µM*
CCOC(=O)N1C2=NC(C(=O)OC)=C(C(=O)OC)[C@@H]3N(C)c4ccc(OC)cc4[C@]23C[C@H]1C(=O)OC	1%	i	-3%	3%	4%	11%
C=CCn1cc(/C=N/Nc2nc3ccccc3[nH]2)c2ccccc21	-4%	?	0%	21µM*	16µM*	?
COc1ccccc1NC1=C(Cl)C(=O)OC1OC(=O)c1ccco1 (stereo not drawn)	-9%	i	-22%	21µM*	?	-3%
C/C(=N\NC(=O)c1cccc(Br)c1)c1ccccn1	?	?	-35%	?	?	?
Cc1cccc(NS(=O)(=O)c2ccc3[nH]c4c(c3c2)CCCCCC4)c1	·	·	20µM*	·	·	10µM*
N#Cc1c(NC(=O)c2ccccc2)sc2c1CCC2	25%	i	-22%	?	?	0%
COc1ccc(/C=N/NC(=O)COc2ccccc2-c2ccccc2)cc1	-38%	?	-83%	2.3µM*	0.82µM*	?
Cc1cc(N/N=C/c2cccc(Cl)c2)nc(NCc2ccccc2)n1	?	?	10µM*	?	?	20µM*
C/C(=N/Nc1ccnc2cc(Cl)ccc12)c1ccc(N)cc1	0%	25µM*	-47%	?	?	?
O=C(/C=C/c1ccc([N+](=O)[O-])s1)N1CCCC1	·	?	20µM*	?	-19%	11µM*
FC(F)(F)c1ccc(C2[C@H]3CN(Cc4ccc(-c5ccccc5)cc4)[C@H](c4ccccc4)C34CC2(c2cccnc2)C4)cc1 (stereo partly drawn)	8%	i	-23%	4%	7%	?
CCCCN1C(=O)C(=O)c2cc(Cl)ccc21	?	?	-86%	26µM*	21µM*	13µM*
O=C(CCN1CCOCC1)c1ccc(N2CCCCC2)cc1	?	?	-99%	-29%	-2%	14µM*
CCOC(=O)/C=C/c1ccc2c(c1)S(=O)(=O)N(C1CCCC1)[C@H]2CC(=O)OCC	·	·	0%	·	·	3%

Screens: PubChem BioAssay, National Center for Advancing Translational Sciences (NCATS)
